The nature of test [1]: High-throughput drug toxicity screening in the BPDCN cell line Gen2.2 (AID 1224824; call rule not given here;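 note: cells exposed to compounds for 48 h before reading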). The following applies: Gen2.2 BPDCN cells; at 45.8 µM (top of the series) unless noted. The gist of the method:
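CellTiter-Glo luminescence read after 48 h compound exposure at 37 C defines viability; percent activity set with DMSO as 100% and bortezomib (9.2 uM final) as 0%. 500 exponentially growing cells per well, RPMI plus 10% FBS.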

Test [2] is described as follows: High-throughput drug toxicity screening in the BPDCN cell line Cal-1 (AID 1224825; call rule not given here). The conditions noted are these: Cal-1 BPDCN cell viability, qHTS; at 45.8 µM (top of the series) unless noted. The gist of the method: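 Viability of the BPDCN line Cal-1 is measured as ATP-based luminescence (CellTiter-Glo) following 48 h incubation with compounds. Percent activity uses DMSO-treated wells as 100% and 9.2 uM bortezomib as 0%.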
In general terms: qHTS replaces the single test concentration by a dilution series.

Test [3] in a line: qHTS assay for measurement of the activity of small molecule inhibitors on Zika virus induced Caspase-3 activity in human iPSC derived neural progenitor cells (hNPCs) (AID 1224857). Note: % of control where 0% means no effect; nearly all actives have a fitted effect of over 65% in size. The gist of the method: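 Zika virus (2 FFU/cell) infection of human iPSC-derived NPCs, 6 h, following 1 h compound preincubation. Read-out: Caspase-Glo 3/7 luminescence.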
Test [4] in a line: qHTS assay for measurement of the activity of small molecule inhibitors on Zika virus induced Caspase-3 activity in human astrocytoma cells (AID 1224859).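 Note: plate controls were ZIKV-infected untreated cells for no effect and uninfected cells for full effect.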 The gist of the method:
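Caspase activation in ZIKV-infected SNB-19 cells (2 FFU/cell, 6 h) measured by Caspase-Glo 3/7 luminescence after 30 min RT; compound pre-incubated 1 h; normalised to uninfected and infected controls.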

Test [5] is described as follows: qHTS Screen of the MIPE 4.0 Collection Against Ewings Sarcoma (RDES) (AID 1259252). Note: nearly all actives have a fitted effect of over 35% in size. Note: potency is the fitted concentration of half-maximal effect. In short, it runs like this:
(§1)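 Here, cells in 5% FBS RPMI were exposed for two days (48 h) to compound dilutions added four hours after plating. ATP-based CellTiter-Glo luminescence measured viability, normalized to vehicle and no-cell blanks.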

Test [6] can be described thus: qHTS Screen of the MIPE 4.0 Collection Against Ewings Sarcoma (TC71) (AID 1259253). Note: nearly all actives have a fitted effect of over 40% in size. Note: potency is the fitted concentration of half-maximal effect. In short, it runs like this: as §1
Test [7] in a line: qHTS Screen of the MIPE 4.0 Collection Against Ewings Sarcoma (EW8) (AID 1259255).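 For viability: 100% = DMSO-treated cells and 0% = medium-only wells without cells.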 Note: nearly all actives have a fitted effect of over 35% in size. Note: potency is the fitted concentration of half-maximal effect. In short, it runs like this: as §1
Test [8] in a line: qHTS Screen of the MIPE 4.0 Collection Against Ewings Sarcoma (TC32) (AID 1259256). Note: nearly all actives have a fitted effect of over 45% in size. Note: potency is the fitted concentration of half-maximal effect. In short, it runs like this:
as §1

Test [9] can be described thus: qHTS assay to identify small molecule inhibitors of chordoma cells - UCH-1 (AID 1259355). Note: % is set by controls: 0 for no effect and ±100 for the full control effect; nearly all actives have a fitted effect of over 55% in size. The gist of the method:
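A 48hr growth-inhibition format: each drug tested at 15 concentrations together with added auranofin, camptothecin, doxorubicin, rubitecan and topotecan, with cell viability quantified as CellTiter-Glo luminescence.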

A short description of test [10]: qHTS assay to identify small molecule inhibitors of chordoma cells - UCH-2 (AID 1259356). Note: % is set by controls: 0 for no effect and ±100 for the full control effect.
A short description of test [11]: P-glycoprotein substrates identified in KB-3-1 adenocarcinoma cell line, qHTS therapeutic library screen (AID 1346986). Note: nearly all actives have a fitted effect of over 60% in size. The conditions noted are these: KB-3-1 parental cells viability, CellTiter-Glo, 72 h; at 44.5 µM (top of the series). The gist of the method:
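72 h cell-killing screen, 500 cells/well, CellTiter-Glo luminescence. Paired lines KB-3-1/KB-8-5-11; P-gp dependence checked by tariquidar co-treatment and HEK-293 MDR-19 versus empty-vector cells.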

A short description of test [12]: P-glycoprotein substrates identified in KB-8-5-11 adenocarcinoma cell line, qHTS therapeutic library screen (AID 1346987). Note: nearly all actives have a fitted effect of over 65% in size. Note: potency is the fitted concentration of half-maximal effect. In short, it runs like this: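 Luminescence from CellTiter-Glo, read 5 min after addition, quantified survival of KB-8-5-11 (P-gp-overexpressing) cells exposed to compounds for 72 h. AC50 was derived from concentration-response curves.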
Test [13] is described as follows: qHTS profiling of the MIPE4 collection as inhibitors of Plasmodium falciparum (DD2) proliferation (Rep 2) (AID 743346; call rule not given here). The following applies: P. falciparum Dd2 in erythrocytes, SYBR Green DNA, 72 h; at 28.5 µM (top of the series) unless noted. In short, it runs like this: (§2)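 Parasite DNA was quantified by SYBR Green I fluorescence (ex 485, em 535 nm) after overnight lysis in saponin/Triton buffer at room temperature. Cultures at 0.3% parasitemia and 2.5% hematocrit were first exposed to compound for 72 h at 37 C; signals were normalised to artemisinin (0.29 uM) and vehicle wells.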

A short description of test [14]: qHTS profiling of the MIPE4 collection as inhibitors of Plasmodium falciparum (HB3) proliferation (AID 743347; call rule not given here;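 note: plate controls were DMSO vehicle wells for no effect and artemisinin wells for full effect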). The following applies: P. falciparum HB3 in erythrocytes, SYBR Green DNA, 72 h; at 28.5 µM (top of the series) unless noted. In short, it runs like this: as §2
The nature of test [15]: Identifying Small Molecule Inhibitors of Pancreatic Cancer Stem Cells (Panc1, Adherent) (AID 1259362). Note: potency is the fitted concentration of half-maximal effect. The conditions noted are these: viability. The gist of the method: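 Endpoint: ATP-based luminescence, 48 h drug exposure. Bortezomib at 9.2 uM final as full-kill control; DMSO vehicle as negative control; activity normalized between vehicle and cell-free wells.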

Results filed as inconclusive are left out. Calls of active or inactive are those of the source. Unless noted, calls come from the whole dose curve; as a rule, active = well fitted curve in the direction sought with a large enough effect; inconclusive = small, poorly fitted or top-dose-only effect, or another doubt; inactive = no such curve, though single readings can be large; an effect the other way counts as inactive or inconclusive.

With `O=NN(CCCl)C(=O)NC1CCCCC1`, in test [1], the cell viability, % of control (lower = more cytotoxic) worked out at 110%. The viability (% of control) in test [2] was found to be 102%. Further, the Potency result in test [3], in test [4], in test [5], in test [6], in test [7] and in test [8] was “inactive” throughout. In addition, the Potency result in test [9], in test [10] and in test [12] was “inactive” each time. Moreover, the outcome in test [11] was inactive.

Turning to `COC(=O)Nc1nc2ccc(S(=O)c3ccccc3)cc2[nH]1` (centres undefined), the parasite growth, % of control (lower = inhibition) in [13] is 68.5%. The growth, % of control in test [14] is 104%. Also, the cell viability, % of control (lower = more cytotoxic) in [1] was 86.3%. Besides, the viability (% of control) in test [2] came out at 22.2%. Further, the Potency result in test [3] and in test [4] was “inactive” each time. Besides, the Potency in test [5] is 11.8 µM (active); in [6] it was 18.7 µM (active); in test [7] it was 13.2 µM (active); in [8] it was 11.8 µM (active); in test [12], 10.5 µM (active).

On to `O=C(O)CCn1c2c(c3ccccc31)C[C@H](NS(=O)(=O)c1ccc(F)cc1)CC2`, for which the cell viability, % of control (lower = more cytotoxic) in [1] worked out at 124%. Further, the viability (% of control) in test [2] was found to be 118%. Also, the Potency entry in [3], in test [4], in test [5], in [6], in test [7] and in [8] was “inactive” throughout. Further, in test [12], the Potency entry is “inactive”. The result in test [11] was inactive.

In the case of `O=C(O)c1cn(C2CC2)c2cc(N3CCNCC3)c(F)cc2c1=O`, in test [13], the parasite growth, % of control (lower = inhibition) was determined as 67.8%. The growth, % of control in test [14] worked out at 76.4%. For the same molecule, in [1], the cell viability, % of control (lower = more cytotoxic) came to 138%. In addition, the viability (% of control) in test [2] was found to be 103%. Further, the Potency result in test [3], in test [4], in test [5], in [6], in [7] and in test [8] was “inactive” each time. Also, the Potency entry in [10] and in [12] was “inactive” throughout. In addition, the outcome in test [11] was inactive.

Molecule `COCCCOc1cc(C[C@@H](C[C@H](N)[C@@H](O)C[C@H](C(=O)NCC(C)(C)C(N)=O)C(C)C)C(C)C)ccc1OC` registered a parasite growth, % of control (lower = inhibition) in test [13] of 50.1%. In addition, in test [14], the growth, % of control was 86.2%. Also, in test [1], the cell viability, % of control (lower = more cytotoxic) amounted to 148%. The viability (% of control) in [2] stood at 113%. Besides, the Potency entry in test [3], in test [4], in test [5], in test [6], in test [7] and in [8] was “inactive” in each case. Also, the Potency result in test [12] was “inactive”.

The molecule `O=c1oc2c(O)c(O)cc3c(=O)oc4c(O)c(O)cc1c4c23` displayed a parasite growth, % of control (lower = inhibition) in test [13] of 5.89%. The growth, % of control in test [14] turned out to be 6.72%. The cell viability, % of control (lower = more cytotoxic) in [1] is 225%. In test [2], the viability (% of control) was found to be 131%. Further, the Potency result in test [3], in test [4], in [5], in test [6], in test [7] and in test [8] was “inactive” in each case. Moreover, the Potency entry in [10] and in test [12] was “inactive” throughout.

As to `COc1cc2nc(N3CCCN(C)CC3)nc(NC3CCN(Cc4ccccc4)CC3)c2cc1OC`, the parasite growth, % of control (lower = inhibition) in test [13] is 7.33%. The same molecule showed a growth, % of control in [14] of 8.7%. The cell viability, % of control (lower = more cytotoxic) in test [1] came out at 9.38%. Moreover, in [2], the viability (% of control) amounted to 4.13%. The Potency entry in test [3] and in test [4] was “inactive” in each case. Moreover, the Potency in test [5] was 8.33 µM (active); in test [6] it was 10.5 µM (active); in test [7] it was 7.43 µM (active); in test [8] it was 5.26 µM (active); in test [15] it was 2.35 µM (active); in test [12] it was 9.35 µM (active).

In turn, `O=P(O)(O)C(O)(Cc1cccnc1)P(=O)(O)O` came in with a parasite growth, % of control (lower = inhibition) in test [13] of 80.5%. This molecule also yielded a growth, % of control in [14] of 100%. For the same molecule, in [1], the cell viability, % of control (lower = more cytotoxic) is 147%. The viability (% of control) in [2] was found to be 125%. Further, the Potency result in [3], in [4], in test [5], in [6], in [7] and in test [8] was “inactive” each time. Also, the Potency entry in test [9], in test [10] and in test [12] was “inactive” each time.
